Results taken from PubChem BioAssay AID1159580 (chemical genetic matrix, 2015).
Among all 5,500 compounds or so, about 2,000 (36%) were called active. About 18% were inconclusive and are not listed. Cut-off read from the data, not from the text of the source: active = normalized growth mostly below about 0.91 (no sharp cut-off); inconclusive = no clear call, values can overlap the other calls; inactive = mostly above about 0.92. This is one part of the list.

Experiment: chemical genetic growth profiling, strain panel (AID 1159580);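 note: tested at 20 µM; growth read once vehicle control cultures reached saturation at 30 °C; 1 = growth at the plate median or of vehicle wells; lower values mean less growth of the strain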
Conditions: S. cerevisiae deletion strains, growth OD

Measured: normalized growth

CC(SCc1ccccc1)C(=O)O (centres undefined)
inactive: locus YAL013W, strain DEP1, active compounds read low 0.971 | locus YBR229C, strain ROT2, active compounds read low 0.965 | locus YCL061C, strain MRC1, active compounds read low 0.997 | locus YDL101C, strain DUN1, active compounds read low 1 | locus YDL134C, strain PPH21, active compounds read low 1 | locus YDR150W, strain NUM1, active compounds read low 0.91 | locus YEL061C, strain CIN8, active compounds read low 1.04 | locus YGR078C, strain PAC10, active compounds read low 0.994 | locus YHR030C, strain SLT2, active compounds read low 0.992 | locus YHR087W, strain rtc3, active compounds read low 0.978 | locus YJL187C, strain SWE1, active compounds read low 0.986 | locus YJR043C, strain POL32, active compounds read low 0.981 | locus YJR075W, strain HOC1, active compounds read low 0.965 | locus YKL190W, strain CNB1, active compounds read low 1 | locus YLR039C, strain RIC1, active compounds read low 1.02 | locus YLR058C, strain SHM2 (second series), active compounds read low 0.988 | locus YLR085C, strain ARP6, active compounds read low 1.01 | locus YLR262C, strain YPT6, active compounds read low 1.02 | locus YML094W, strain GIM5, active compounds read low 1.02 | locus YMR219W, strain ESC1, active compounds read low 0.979 | locus YMR263W, strain SAP30, active compounds read low 0.984 | locus YNL153C, strain GIM3, active compounds read low 0.981 | locus YNL298W, strain CLA4 (second series), active compounds read low 1.04 | locus YNL322C, strain KRE1, active compounds read low 0.991 | locus YNR030W, strain Alg12, active compounds read low 1 | locus YOL006C, strain TOP1, active compounds read low 1.02 | locus YPL055C, strain LGE1, active compounds read low 0.856 | locus YPL241C, strain CIN2, active compounds read low 1 | locus YPR135W, strain CTF4, active compounds read low 0.976
